BoNT A protease – inhibitors of Botulinum neurotoxin A light chain protease; inhibition, % at 10 µM; multiplex microsphere protease substrate cleavage, flow cytometry; hit rate 0.17% among 360,000; AID 588499
DUSP3 inh – DUSP3 (human) phosphatase inhibition | hit rate 0.52% among 290,000 | recombinant VHR phosphatase, pNPP absorbance | inhibition, % at 13.3 µM | AID 1654 | P51452; in the data active = inhibition above about 50%
Target sequence (P51452 whole entry, looked up): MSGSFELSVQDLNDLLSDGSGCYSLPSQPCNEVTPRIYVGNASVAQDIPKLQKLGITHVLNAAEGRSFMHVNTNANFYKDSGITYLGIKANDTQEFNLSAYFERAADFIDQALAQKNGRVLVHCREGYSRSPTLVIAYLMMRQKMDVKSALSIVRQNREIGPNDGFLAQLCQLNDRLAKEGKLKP
BoNT F protease – inhibitors of Botulinum neurotoxin F light chain protease. Multiplex microsphere protease cleavage assay, flow cytometry. inhibition, % at 10 µM. hit rate 0.22% among 360,000; in the data active = inhibition above about 35%, passing the limit was not always enough; inconclusive = no clear call, values can overlap the other calls
Autofluor counter – compound fluorescence in toxin protease inhibitor counterscreen. compound autofluorescence counterscreen, microsphere flow cytometry; stronger effect = higher value. fluorescence intensity (concentration not given with the values). hit rate 3.1% among 360,000; in the data active = fluorescence intensity above about 16000; inconclusive = no clear call, values can overlap the other calls
Anthrax LF inh2 – blocks Bacillus anthracis lethal factor protease; P15917; multiplex microsphere protease cleavage assay, LF; inhibition, % at 10 µM; hit rate 0.12% among 360,000; AID 588501
3CLpro inhibitor – SARS-CoV 3CLpro protease inhibition. P0C6X7. recombinant SARS-CoV 3CLpro, quenched FRET peptide cleavage. inhibition, % at 6 µM. hit rate 0.14% among 290,000; in the data active = inhibition above about 12%
Hits are given with their value. Only some compounds are listed: those with a hit (about 3.9% of all), similar ones and a draw of the others. Cut-off read from the data, not from the text of the source, unless noted: active = inhibition above about 30%; inconclusive = no clear call, values can overlap the other calls; inactive = below that.

How did Cc1ccc(C(O)c2nc3ccccc3n2C)cc1 (configuration not stated) do in these assays?
BoNT A protease: inactive; DUSP3 inh: inactive; BoNT F protease: 35.4; Autofluor counter: inactive; Anthrax LF inh2: inactive; 3CLpro inhibitor: inactive

What do the screens show for `CCN(CC)CCn1c(=S)[nH]c2cc3c(cc2c1=O)OCO3`?
BoNT A protease: inconclusive; DUSP3 inh: inactive; BoNT F protease: inactive; Autofluor counter: 23550; Anthrax LF inh2: inactive; 3CLpro inhibitor: inactive

Results for CC(=O)Nc1ccc(NC(=O)CN(c2cccc(C)c2)S(C)(=O)=O)cc1 ?
BoNT A protease: inactive; DUSP3 inh: inactive; BoNT F protease: inactive; Autofluor counter: 22430; Anthrax LF inh2: inactive; 3CLpro inhibitor: inactive

Results for CC(C)(C)c1ccc2c(c1)OC(C(=O)N/N=C/c1ccc([N+](=O)[O-])o1)CO2 (configuration not stated) ?
BoNT A protease: inactive; DUSP3 inh: 56.6; BoNT F protease: inactive; Autofluor counter: inactive; Anthrax LF inh2: inactive; 3CLpro inhibitor: inactive

How did O=C1C(Cl)=C(NCCCN2CCOCC2)C(=O)N1CCc1ccccc1 do in these assays?
BoNT A protease: inactive; DUSP3 inh: inactive; BoNT F protease: inactive; Autofluor counter: 22919; Anthrax LF inh2: inactive; 3CLpro inhibitor: inactive

What do the screens show for `COc1ccc(C)cc1-n1nnnc1SC/C(O)=C(\C#N)c1nc2ccccc2[nH]1`?
BoNT A protease: inactive; DUSP3 inh: inactive; BoNT F protease: inactive; Autofluor counter: 21719; Anthrax LF inh2: inactive; 3CLpro inhibitor: inactive

How did O=C(NC1CCCCC1)C(c1cccnc1)N(C(=O)CCl)c1ccc(F)cc1 (configuration not stated) do in these assays?
BoNT A protease: inactive; DUSP3 inh: inactive; BoNT F protease: inactive; Autofluor counter: inactive; Anthrax LF inh2: inactive; 3CLpro inhibitor: inactive

What do the screens show for `Cn1nnnc1SCC(=O)Nc1ccccn1`?
BoNT A protease: inconclusive; DUSP3 inh: inactive; BoNT F protease: inactive; Autofluor counter: 22271; Anthrax LF inh2: inactive; 3CLpro inhibitor: inactive

Results for Cc1ccccc1NC(=O)c1ccc(CSc2ncccn2)cc1 ?
BoNT A protease: inactive; DUSP3 inh: inactive; BoNT F protease: inactive; Autofluor counter: 16598; Anthrax LF inh2: inactive; 3CLpro inhibitor: inactive

How did CCC(C)NC(=O)c1ccccc1C(=O)NC(C)CC (configuration not stated) do in these assays?
BoNT A protease: inactive; DUSP3 inh: inactive; BoNT F protease: inactive; Autofluor counter: 24599; Anthrax LF inh2: inactive; 3CLpro inhibitor: inactive

Results for CCn1c2nc(SCCN3CCOCC3)nnc2c2cc(C)cc(C)c21 ?
BoNT A protease: inactive; DUSP3 inh: inactive; BoNT F protease: inactive; Autofluor counter: inactive; Anthrax LF inh2: inactive; 3CLpro inhibitor: inactive

How did O=C(CCN1C(=O)/C(=C/c2ccccc2Cl)SC1=S)NCCc1ccc(O)cc1 do in these assays?
BoNT A protease: inactive; DUSP3 inh: inactive; BoNT F protease: inactive; Autofluor counter: inactive; Anthrax LF inh2: inactive; 3CLpro inhibitor: inactive

Results for O=c1c(O)c(-c2cccs2)oc2ccccc12 ?
BoNT A protease: 31; DUSP3 inh: inactive; BoNT F protease: inactive; Autofluor counter: inactive; Anthrax LF inh2: inactive; 3CLpro inhibitor: inactive

What do the screens show for `COc1ccccc1C(=O)NCc1ccco1`?
BoNT A protease: inactive; DUSP3 inh: inactive; BoNT F protease: inactive; Autofluor counter: inactive; Anthrax LF inh2: inactive; 3CLpro inhibitor: inactive

Results for O=C(CN1CCCc2ccccc21)NC(=O)NCc1ccco1 ?
BoNT A protease: inactive; DUSP3 inh: inactive; BoNT F protease: inactive; Autofluor counter: 17200; Anthrax LF inh2: inactive; 3CLpro inhibitor: inactive

Results for COc1ccc(NC(=O)N2CCC(c3nc(-c4cccs4)no3)CC2)cc1 ?
BoNT A protease: inactive; DUSP3 inh: inactive; BoNT F protease: inactive; Autofluor counter: inactive; Anthrax LF inh2: inactive; 3CLpro inhibitor: inactive

What do the screens show for `Cc1cccc(OCc2nnc(NC(=O)Cc3cccs3)s2)c1`?
BoNT A protease: inactive; DUSP3 inh: inactive; BoNT F protease: inactive; Autofluor counter: 16333; Anthrax LF inh2: inactive; 3CLpro inhibitor: inactive

What do the screens show for `Cc1ccc(/C=C2/NC(=O)N(Cc3ccccc3)C2=O)o1`?
BoNT A protease: inactive; DUSP3 inh: inactive; BoNT F protease: inactive; Autofluor counter: inactive; Anthrax LF inh2: inactive; 3CLpro inhibitor: inactive

What do the screens show for `C=CCn1c(SCC(=O)OCC)nc2cc(C(=O)NCc3ccco3)ccc2c1=O`?
BoNT A protease: inactive; DUSP3 inh: inactive; BoNT F protease: inactive; Autofluor counter: 23049; Anthrax LF inh2: inactive; 3CLpro inhibitor: inactive

What do the screens show for `Cc1ccc(OCC(O)CN2CCN(c3ccc(C)cc3)CC2)cc1` (configuration not stated)?
BoNT A protease: inactive; DUSP3 inh: inactive; BoNT F protease: inconclusive; Autofluor counter: inactive; Anthrax LF inh2: inactive; 3CLpro inhibitor: inactive

What do the screens show for `COc1ccc(CNC(=O)CSc2nnc(C)s2)cc1`?
BoNT A protease: inconclusive; DUSP3 inh: inactive; BoNT F protease: inactive; Autofluor counter: 19126; Anthrax LF inh2: inactive; 3CLpro inhibitor: inactive

What do the screens show for `COc1ccc(CC(NC(C)=O)C(=O)NC2CCN(C(=O)c3cccc(Cl)c3)CC2)cc1OC` (configuration not stated)?
BoNT A protease: inactive; DUSP3 inh: 53; BoNT F protease: inactive; Autofluor counter: inactive; Anthrax LF inh2: inactive; 3CLpro inhibitor: inactive

What do the screens show for `CC1CCN(C(=O)COc2ccc(S(=O)(=O)N3CCOCC3)cc2)CC1`?
BoNT A protease: inactive; BoNT F protease: inactive; Autofluor counter: inactive; Anthrax LF inh2: inactive

Results for Cc1ccc(C2(C(F)(F)F)NC(=O)N3CCN=C3S2)cc1 (configuration not stated) ?
BoNT A protease: inconclusive; DUSP3 inh: inactive; BoNT F protease: inactive; Autofluor counter: 21208; Anthrax LF inh2: inactive; 3CLpro inhibitor: inactive

How did COC(=O)c1cc(S(=O)(=O)N(Cc2ccccc2)C(C)(C)C)c[nH]1 do in these assays?
BoNT A protease: inactive; DUSP3 inh: inactive; BoNT F protease: inactive; Autofluor counter: inactive; Anthrax LF inh2: inactive; 3CLpro inhibitor: inactive

Results for CCc1noc(C)c1C(=O)Nc1ccc(C(F)(F)F)cc1 ?
BoNT A protease: inactive; DUSP3 inh: inactive; BoNT F protease: inactive; Autofluor counter: inactive; Anthrax LF inh2: inactive; 3CLpro inhibitor: inactive

How did O=C1C(=O)N(CCCn2ccnc2)C(c2cccnc2)/C1=C(/O)c1ccc(Br)cc1 (configuration not stated) do in these assays?
3CLpro inhibitor: inactive

What do the screens show for `Cc1cccn2c(=O)c3cc(C(=O)NCCN4CCOCC4)c(=N)n(CCCN4CCOCC4)c3nc12`?
BoNT A protease: inactive; DUSP3 inh: 55.2; BoNT F protease: inactive; Autofluor counter: inactive; Anthrax LF inh2: inactive; 3CLpro inhibitor: inactive

What do the screens show for `CCCCSc1nnc2c(n1)[nH]c1ccccc12`?
BoNT A protease: inactive; DUSP3 inh: inactive; BoNT F protease: inactive; Autofluor counter: 21409; Anthrax LF inh2: inactive; 3CLpro inhibitor: inactive

Results for Cc1ccc(NC(=O)NCc2ccc3[nH]c(C)cc3c2)cc1 ?
BoNT A protease: inactive; DUSP3 inh: inactive; BoNT F protease: inactive; Autofluor counter: inactive; Anthrax LF inh2: inactive; 3CLpro inhibitor: inactive

Results for CCc1nc(C)cc(N)c1OCc1ccccc1 ?
BoNT A protease: inactive; DUSP3 inh: inactive; BoNT F protease: inactive; Autofluor counter: 17332; Anthrax LF inh2: inactive; 3CLpro inhibitor: inactive

Results for Cc1ccccc1-c1cc2nc(NCc3ccccc3F)n(C)c(=O)c2s1 ?
BoNT A protease: inactive; BoNT F protease: inactive; Autofluor counter: inactive; Anthrax LF inh2: inactive

What do the screens show for `O=C(Cn1nc(C(F)(F)F)c2c1CCCC2)Nc1ccc2c(c1)OCO2`?
BoNT A protease: inactive; DUSP3 inh: inactive; BoNT F protease: inactive; Autofluor counter: 21133; Anthrax LF inh2: inactive; 3CLpro inhibitor: inactive

Screens deposited in PubChem BioAssay by several laboratories.
